# Reference: ChEMBL document CHEMBL3988442, “University of Dundee, Small-Polar-MMV Screening Library” (2021)
# For some assays here: Results with a measured potency or affinity are listed apart.
# Assays:
# Design in all cases: scale not given: direction of the effect not stated beside the values
# [1] = target: T1, Aspartate--tRNA(Asp/Asn) ligase (Mycobacterium tuberculosis (strain ATCC 25618 / H37Rv)) (UniProt P9WFW3); experiment: Assay for Asp RNA synthetase-1 from Mycobacterium tuberculosis; type: functional; conditions: 30 µM; further: in the data most compounds retested in dose-response had high values
# T1 sequence (whole entry): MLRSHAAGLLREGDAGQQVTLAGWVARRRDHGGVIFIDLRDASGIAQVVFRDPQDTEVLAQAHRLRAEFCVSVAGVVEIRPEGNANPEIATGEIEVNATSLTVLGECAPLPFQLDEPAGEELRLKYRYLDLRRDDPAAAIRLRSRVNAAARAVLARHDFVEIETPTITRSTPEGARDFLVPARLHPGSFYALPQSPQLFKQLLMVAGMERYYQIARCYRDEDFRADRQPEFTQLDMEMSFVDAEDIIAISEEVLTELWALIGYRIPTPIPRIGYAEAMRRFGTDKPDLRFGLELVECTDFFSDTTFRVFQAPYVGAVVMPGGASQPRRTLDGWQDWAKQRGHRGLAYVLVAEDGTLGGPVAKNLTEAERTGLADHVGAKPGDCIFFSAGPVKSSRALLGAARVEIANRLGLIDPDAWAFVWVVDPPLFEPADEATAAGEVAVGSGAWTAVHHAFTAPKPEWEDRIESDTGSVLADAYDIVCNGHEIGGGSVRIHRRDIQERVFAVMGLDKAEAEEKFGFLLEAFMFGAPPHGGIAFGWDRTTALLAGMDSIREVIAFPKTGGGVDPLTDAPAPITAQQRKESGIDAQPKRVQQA
# [2] = target: Protein translocase subunit SecA (Escherichia coli (strain K12)) (UniProt P10408); experiment: Assay to Identify E. coli SecA ATPase Inhibitors; type: functional; conditions: 30 µM
# [3] = target: T2, Ubiquitin-activating enzyme e1, putative (Leishmania donovani (strain BPK282A1)) (UniProt E9BSI1); experiment: Leishmania donovani Ubiquitin Activating Enzyme (LdE1); type: functional; conditions: 30 µM
# T2 sequence (whole entry): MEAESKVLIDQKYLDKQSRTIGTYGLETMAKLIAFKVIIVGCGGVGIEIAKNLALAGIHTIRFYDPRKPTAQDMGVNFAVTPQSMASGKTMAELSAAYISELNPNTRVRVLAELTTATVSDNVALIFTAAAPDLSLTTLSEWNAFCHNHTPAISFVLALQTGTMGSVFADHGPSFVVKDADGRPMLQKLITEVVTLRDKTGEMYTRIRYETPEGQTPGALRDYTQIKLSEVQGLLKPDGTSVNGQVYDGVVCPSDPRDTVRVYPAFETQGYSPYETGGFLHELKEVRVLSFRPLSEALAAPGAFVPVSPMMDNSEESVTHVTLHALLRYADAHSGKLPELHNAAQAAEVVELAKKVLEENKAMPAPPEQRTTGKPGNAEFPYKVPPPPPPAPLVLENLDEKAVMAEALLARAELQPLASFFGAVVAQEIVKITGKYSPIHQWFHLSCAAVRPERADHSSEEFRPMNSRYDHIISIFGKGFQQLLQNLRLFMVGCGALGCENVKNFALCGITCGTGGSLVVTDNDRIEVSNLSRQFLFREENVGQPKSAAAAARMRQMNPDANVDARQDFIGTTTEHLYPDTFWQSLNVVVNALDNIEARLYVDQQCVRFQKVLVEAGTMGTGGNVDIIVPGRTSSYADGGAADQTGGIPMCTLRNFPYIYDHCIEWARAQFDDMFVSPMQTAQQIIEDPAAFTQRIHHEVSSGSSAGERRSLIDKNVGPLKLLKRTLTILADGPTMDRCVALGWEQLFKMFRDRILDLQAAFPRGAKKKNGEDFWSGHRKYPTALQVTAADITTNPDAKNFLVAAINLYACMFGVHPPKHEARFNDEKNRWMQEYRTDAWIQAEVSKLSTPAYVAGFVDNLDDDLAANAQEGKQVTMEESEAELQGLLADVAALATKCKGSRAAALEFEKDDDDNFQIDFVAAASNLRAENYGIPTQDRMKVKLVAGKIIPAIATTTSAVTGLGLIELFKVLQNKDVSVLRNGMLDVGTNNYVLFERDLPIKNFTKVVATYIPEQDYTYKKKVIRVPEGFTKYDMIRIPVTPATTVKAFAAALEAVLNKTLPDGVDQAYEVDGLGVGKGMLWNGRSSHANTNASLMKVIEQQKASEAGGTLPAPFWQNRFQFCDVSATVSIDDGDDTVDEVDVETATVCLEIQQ
# [4] = target: Sialic acid-binding Ig-like lectin 9 (Homo sapiens) (UniProt Q9Y336); experiment: Hs-Siglec9 ALPHAscreen SOP 20170721; conditions: 10 µM
# Trypanosoma cruzi = experiment: Trypanosoma cruzi phosphomannomutase and mannose-1-phosphate guanylyltransferase assay; type: functional; conditions: 10 µM
# [5] = target: T3, Arginase-2, mitochondrial (Homo sapiens) (UniProt P78540); experiment: in vitro enzyme assay to detect the production of urea directly proportional to the activity of Arginase II; type: functional; conditions: 33.3 µM; further: in the data most compounds retested in dose-response had high values
# T3 sequence (whole entry): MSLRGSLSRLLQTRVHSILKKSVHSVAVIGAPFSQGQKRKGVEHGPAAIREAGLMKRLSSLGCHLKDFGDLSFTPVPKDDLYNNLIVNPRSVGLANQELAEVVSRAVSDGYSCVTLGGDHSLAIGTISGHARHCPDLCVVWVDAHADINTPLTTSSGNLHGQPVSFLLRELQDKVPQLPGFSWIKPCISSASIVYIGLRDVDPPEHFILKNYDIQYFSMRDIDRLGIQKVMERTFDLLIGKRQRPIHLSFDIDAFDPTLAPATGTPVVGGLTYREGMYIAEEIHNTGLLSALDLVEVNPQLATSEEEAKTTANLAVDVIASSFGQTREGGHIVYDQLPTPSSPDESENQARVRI
# [6] = target: T4, Proteasome subunit beta (Trypanosoma cruzi) (UniProt O96673); experiment: Trypanosoma cruzi proteasome chymotrypsin-like activity (TcProtChymo) assay.; further: in the data most compounds retested in dose-response had high values; type: functional; conditions: 9.37 µM
# T4 sequence (whole entry): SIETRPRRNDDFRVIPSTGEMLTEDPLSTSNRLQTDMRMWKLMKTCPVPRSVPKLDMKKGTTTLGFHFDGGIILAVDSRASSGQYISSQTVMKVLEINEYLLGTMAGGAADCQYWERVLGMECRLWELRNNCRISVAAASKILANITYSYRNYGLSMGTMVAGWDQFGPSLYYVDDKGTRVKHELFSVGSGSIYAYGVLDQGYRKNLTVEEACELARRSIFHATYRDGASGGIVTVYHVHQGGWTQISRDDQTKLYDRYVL
# Homo sapiens = species: Homo sapiens; experiment: To identify inhibition of the IFN signalling (Jak-Stat) pathway via expression of an eGFP reporter gene under the control of an IFN-stimulated response element (ISRE) containing MxA promoter.; type: functional; conditions: 30 µM
# [7] = target: Shiga toxin 2 (Escherichia coli O157:H7) (UniProt P09385+P09386); experiment: E. coli 0.157:H7 Shiga Toxin SOP - stx2 screening assay; type: functional; conditions: 30 µM
# [8] = target: T5, Tyrosyl-tRNA synthetase, putative (Trypanosoma cruzi (strain CL Brener)) (UniProt Q4DSP6); experiment: Trypanosoma cruzi tyrosyl tRNA synthetase (TcYRS) _High Tyrosine SOP; type: functional; conditions: 30 µM; further: in the data most compounds retested in dose-response had high values
# T5 sequence (whole entry): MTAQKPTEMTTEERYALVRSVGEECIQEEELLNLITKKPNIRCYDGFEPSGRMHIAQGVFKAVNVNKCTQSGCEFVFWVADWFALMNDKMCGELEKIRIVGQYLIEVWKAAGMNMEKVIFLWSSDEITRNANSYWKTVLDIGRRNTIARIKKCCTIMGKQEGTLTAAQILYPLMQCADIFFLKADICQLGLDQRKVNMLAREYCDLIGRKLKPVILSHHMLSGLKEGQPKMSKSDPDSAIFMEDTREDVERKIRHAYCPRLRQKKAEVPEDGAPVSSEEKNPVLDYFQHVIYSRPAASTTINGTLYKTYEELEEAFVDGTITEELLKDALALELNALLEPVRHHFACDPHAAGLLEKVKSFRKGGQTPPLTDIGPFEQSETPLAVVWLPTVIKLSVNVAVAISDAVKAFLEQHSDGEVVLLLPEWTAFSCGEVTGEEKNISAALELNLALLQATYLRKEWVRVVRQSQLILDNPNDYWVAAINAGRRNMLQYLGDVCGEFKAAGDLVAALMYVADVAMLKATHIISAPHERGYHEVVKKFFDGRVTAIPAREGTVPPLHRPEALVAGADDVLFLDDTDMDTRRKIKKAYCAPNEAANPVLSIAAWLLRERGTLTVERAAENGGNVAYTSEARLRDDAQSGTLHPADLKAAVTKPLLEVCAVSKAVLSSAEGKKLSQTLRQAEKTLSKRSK
# [9] = target: T5, Tyrosyl-tRNA synthetase, putative (Trypanosoma cruzi (strain CL Brener)); experiment: Trypanosoma cruzi tyrosyl tRNA synthetase (TcYRS) SOP; type: functional; conditions: 30 µM
# [10] = target: Chromo domain-containing protein 1 (Saccharomyces cerevisiae (strain ATCC 204508 / S288c) (Baker's yeast)) (UniProt P32657); experiment: ScCHD-1 Enzyme Inhibition Assay; type: functional; conditions: 30 µM; further: in the data most compounds retested in dose-response had high values
# Chromo domain-containing protein 1 (Saccharomyces cerevisiae (strain ATCC 204508 / S288c) (Baker's yeast)), sequence (P32657 whole entry, the tested form may be a part): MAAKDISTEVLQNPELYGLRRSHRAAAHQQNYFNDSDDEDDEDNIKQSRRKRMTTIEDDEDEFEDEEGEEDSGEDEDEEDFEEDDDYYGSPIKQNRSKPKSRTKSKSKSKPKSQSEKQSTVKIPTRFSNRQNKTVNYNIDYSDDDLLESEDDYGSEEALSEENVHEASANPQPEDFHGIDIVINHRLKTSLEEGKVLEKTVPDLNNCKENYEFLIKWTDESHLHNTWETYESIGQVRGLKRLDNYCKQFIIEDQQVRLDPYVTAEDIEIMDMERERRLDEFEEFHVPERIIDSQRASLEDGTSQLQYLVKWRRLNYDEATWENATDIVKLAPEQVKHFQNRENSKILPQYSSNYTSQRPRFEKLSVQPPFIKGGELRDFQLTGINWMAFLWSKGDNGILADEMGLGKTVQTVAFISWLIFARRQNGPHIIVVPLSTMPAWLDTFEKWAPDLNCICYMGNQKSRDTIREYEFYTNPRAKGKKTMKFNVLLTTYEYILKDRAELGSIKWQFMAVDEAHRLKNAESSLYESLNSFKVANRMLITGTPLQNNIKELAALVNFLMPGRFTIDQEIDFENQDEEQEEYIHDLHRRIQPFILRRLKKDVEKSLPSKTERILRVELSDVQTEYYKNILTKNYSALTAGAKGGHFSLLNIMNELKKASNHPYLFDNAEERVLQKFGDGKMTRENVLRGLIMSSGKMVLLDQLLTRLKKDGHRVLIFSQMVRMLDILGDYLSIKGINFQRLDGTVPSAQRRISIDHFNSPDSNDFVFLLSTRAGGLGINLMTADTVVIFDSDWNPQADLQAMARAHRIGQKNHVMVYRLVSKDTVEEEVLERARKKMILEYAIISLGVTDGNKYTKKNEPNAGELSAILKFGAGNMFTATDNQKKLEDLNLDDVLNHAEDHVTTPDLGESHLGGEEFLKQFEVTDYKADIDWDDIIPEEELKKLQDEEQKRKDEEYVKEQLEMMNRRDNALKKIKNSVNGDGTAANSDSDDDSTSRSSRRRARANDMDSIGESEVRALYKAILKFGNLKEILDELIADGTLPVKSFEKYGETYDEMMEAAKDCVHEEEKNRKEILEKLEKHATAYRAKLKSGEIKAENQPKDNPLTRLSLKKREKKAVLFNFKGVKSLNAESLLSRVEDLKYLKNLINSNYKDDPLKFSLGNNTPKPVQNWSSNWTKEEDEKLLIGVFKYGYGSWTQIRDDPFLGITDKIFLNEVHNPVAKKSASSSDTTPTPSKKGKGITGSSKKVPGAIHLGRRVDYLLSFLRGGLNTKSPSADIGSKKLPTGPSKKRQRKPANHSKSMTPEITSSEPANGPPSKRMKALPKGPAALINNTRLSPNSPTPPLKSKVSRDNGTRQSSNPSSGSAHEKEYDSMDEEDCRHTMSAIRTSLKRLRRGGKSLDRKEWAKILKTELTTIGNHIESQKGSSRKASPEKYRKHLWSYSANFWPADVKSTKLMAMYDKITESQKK
# Sialic acid-binding Ig-like lectin 9 (Homo sapiens), sequence (Q9Y336 whole entry): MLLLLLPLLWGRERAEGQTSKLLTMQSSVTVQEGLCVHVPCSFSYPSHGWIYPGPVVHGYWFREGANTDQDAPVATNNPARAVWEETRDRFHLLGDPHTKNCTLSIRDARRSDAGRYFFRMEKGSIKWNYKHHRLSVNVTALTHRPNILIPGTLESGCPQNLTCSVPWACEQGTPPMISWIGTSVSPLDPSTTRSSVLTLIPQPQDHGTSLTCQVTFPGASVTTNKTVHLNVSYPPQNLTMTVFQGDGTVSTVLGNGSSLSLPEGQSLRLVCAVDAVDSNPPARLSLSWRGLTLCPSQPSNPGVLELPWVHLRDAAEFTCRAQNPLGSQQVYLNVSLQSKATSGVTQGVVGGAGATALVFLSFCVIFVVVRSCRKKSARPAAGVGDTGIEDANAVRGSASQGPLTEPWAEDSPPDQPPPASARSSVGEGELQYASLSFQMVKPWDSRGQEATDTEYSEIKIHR
# Protein translocase subunit SecA (Escherichia coli (strain K12)), sequence (P10408 whole entry): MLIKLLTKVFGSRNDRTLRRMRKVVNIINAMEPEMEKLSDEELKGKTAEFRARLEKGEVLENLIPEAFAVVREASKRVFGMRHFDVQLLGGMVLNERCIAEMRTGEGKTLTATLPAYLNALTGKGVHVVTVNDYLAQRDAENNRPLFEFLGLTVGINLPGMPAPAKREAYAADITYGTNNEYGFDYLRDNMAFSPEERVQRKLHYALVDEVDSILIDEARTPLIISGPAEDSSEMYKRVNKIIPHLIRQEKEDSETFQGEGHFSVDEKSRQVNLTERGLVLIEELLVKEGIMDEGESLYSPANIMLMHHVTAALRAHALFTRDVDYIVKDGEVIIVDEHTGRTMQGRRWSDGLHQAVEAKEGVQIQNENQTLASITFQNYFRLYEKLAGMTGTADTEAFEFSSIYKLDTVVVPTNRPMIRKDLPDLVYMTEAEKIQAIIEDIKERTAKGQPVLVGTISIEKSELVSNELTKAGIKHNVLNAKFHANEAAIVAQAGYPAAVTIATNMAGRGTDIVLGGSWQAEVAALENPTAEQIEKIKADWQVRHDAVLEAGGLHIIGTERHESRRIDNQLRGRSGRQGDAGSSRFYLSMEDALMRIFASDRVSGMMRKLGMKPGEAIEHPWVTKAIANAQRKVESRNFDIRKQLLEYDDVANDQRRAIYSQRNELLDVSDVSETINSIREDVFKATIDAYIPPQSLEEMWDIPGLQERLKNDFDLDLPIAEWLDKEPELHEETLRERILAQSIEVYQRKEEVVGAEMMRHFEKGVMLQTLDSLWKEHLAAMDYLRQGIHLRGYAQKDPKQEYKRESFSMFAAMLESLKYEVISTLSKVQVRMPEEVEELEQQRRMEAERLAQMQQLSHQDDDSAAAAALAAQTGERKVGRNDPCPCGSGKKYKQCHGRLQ
SMILES,Percent Effect [1],Percent Effect [2],Percent Effect [3],Percent Effect [4],Percent Effect (Trypanosoma cruzi),Percent Effect [5],Percent Effect [6],Percent Effect (Homo sapiens),Percent Effect [7],Percent Effect [8],Percent Effect [9],Percent Effect [10]
O=C1N(Cc2cccc(F)c2F)CCCC1(O)CN1CCCOCC1 (centres undefined),-2.15%,–,–,–,–,–,–,–,–,–,–,–
COc1ccc(C(=O)C2CCCN(CCCn3cccn3)C2)c(OC)c1 (centres undefined),-0.805%,-4.85%,5.41%,13.1%,7.27%,25.5%,7.71%,3.33%,-4.88%,6.92%,17.1%,77.1%
COc1cccc([C@@H]2CCN(Cc3ccc4ccccc4n3)C[C@H]2O)c1,-2.79%,-6.38%,5.41%,14.7%,4.56%,18.5%,9.76%,1.68%,-2.3%,7.98%,19.5%,-2.92%
O=C(CCNS(=O)(=O)c1ccccc1)NCc1ccoc1,-2.82%,–,–,–,–,–,–,–,–,–,–,–
COc1ccc(C(=O)C2CCCN(Cc3ccc(C)o3)C2)c(OC)c1 (centres undefined),-4.91%,-3.9%,-5.41%,3.98%,-2.04%,1.75%,7.71%,-5.12%,-2.98%,1.6%,7.32%,2.92%
Cc1nn(C)c(N(C)C)c1CNC(C)Cc1c(F)cccc1F (centres undefined),3.29%,-1.71%,26%,10.5%,4.85%,5.12%,7.89%,5.28%,-17.2%,6.86%,23.5%,-9.67%
O=C(Cc1c(F)cccc1F)N1CCN(CC(=O)N2CCCC2)CC1,-5.83%,-1.5%,-1.3%,-2.19%,-0.938%,4.57%,22.1%,12.9%,16.1%,4.83%,10%,-6.7%
C[C@@H]1C(=O)NC[C@H]2CN(Cc3ccsc3)C[C@H]21,-1.43%,-2.31%,3.9%,1.3%,1.88%,-0.457%,-4.55%,-3.55%,-20.9%,6.76%,10%,-9.75%
